Sampled rows, rich in hits. Any-hit rate of the full collection: about 5.7%.
AHR activator: activators of human aryl hydrocarbon receptor; AHR-responsive luciferase reporter cells, luminescence; activation, % at 5 µM; 320,000 compounds, 2.5% hits; in the data active = activation above about 47%;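 note: 0% = vehicle wells and 100% = reference agonist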
DAX1 inh-1: inhibitors of human orphan nuclear receptor DAX1 (NR0B1). P51843. HEK293 Gal4-DAX1 luciferase reporter, luminescence. inhibition, % at 6.75 µM. 340,000 compounds, 0.99% hits;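 active = inhibition above the mean over all tested compounds plus 3 SD, cut at about 4.2% in these data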;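 note: 0% = DAX1-transfected cells with DMSO and 100% = empty-vector control cells with DMSO; inhibition shows as a rise in luminescence from relieved DAX1 repression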
Target sequence (P51843 207-470 limits assumed): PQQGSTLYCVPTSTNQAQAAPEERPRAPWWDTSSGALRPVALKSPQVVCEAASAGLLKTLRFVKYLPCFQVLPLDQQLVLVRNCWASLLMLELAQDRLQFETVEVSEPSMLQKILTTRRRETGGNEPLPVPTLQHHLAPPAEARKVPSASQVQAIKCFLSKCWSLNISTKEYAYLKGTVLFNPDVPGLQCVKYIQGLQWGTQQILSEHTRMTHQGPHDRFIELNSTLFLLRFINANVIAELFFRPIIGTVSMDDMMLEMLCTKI
hgDAF-12 ag: activates the H. glycines DAF-12 receptor ligand-binding domain; HEK293 GAL4-hgDAF12 UAS-luciferase reporter, agonist luminescence; normalized to butyrate control; 370,000 compounds, 1.8% hits; activation, % at 6.8 µM;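 active = activation above a cutoff set at the mean of all screened compounds plus 3 SD, cut at about 10% in these data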;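 note: 0% = DMSO wells and 100% = sodium butyrate wells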
ssDAF-12 act: S. stercoralis DAF-12 activation, primary screen; 370,000 compounds, 1% hits; HEK293 ssDAF-12/GRIP1 lit1-tk-luc reporter, luminescence; % of 3 µM dafachronic acid response; AID 652126; activation, % at 6.8 µM;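 active = activation above the mean over all tested compounds plus 3 SD, cut at about 0.9% in these data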;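 note: 0% = DMSO-only wells and 100% = 3 µM delta7-dafachronic acid wells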
hcDAF-12 act: activators of H. contortus DAF-12 nuclear receptor | HEK293 hcDAF-12 lit1-tk-luc reporter, luminescence; 0% DMSO, 100% Δ7-dafachronic acid | activation, % at 6.8 µM | 370,000 compounds, 1.4% hits | AID 652067;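 active = activation above the mean of all tested compounds plus 3 SD, cut at about 5.5% in these data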;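 note: 100% = response to 3 µM Δ7-dafachronic acid high control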
DAX1 inh-2: blocks DAX1 repression of SF-1 activated StAR promoter; HEK293T StAR-luciferase reporter, SF-1/DAX-1 repression relief; inhibition, % at 6.8 µM; 370,000 compounds, 1.1% hits; AID 652010;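 active = inhibition above the mean over all tested compounds plus 3 SD, cut at about 3.6% in these data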;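 note: 0% = DAX-1 cells with DMSO and 100% = cells lacking DAX-1 with DMSO; higher inhibition means more luminescence from relief of DAX-1 repression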
* marks the source's active call; other numbers are inactive results; / = not tested or not shown.

SMILES	AHR activator	DAX1 inh-1	hgDAF-12 ag	ssDAF-12 act	hcDAF-12 act	DAX1 inh-2
CN(C)c1ccc(NC(=O)c2ccc([N+](=O)[O-])cc2Cl)cc1	2	-1	12*	1	1	1
COc1ccc(C(C)=O)cc1COC(=O)c1cnc(Cl)c(Cl)c1	0	0	1	-1	0	0
O=C(Nc1ccccn1)c1nc(-c2ccccc2)n(-c2ccccc2)n1	56*	-2	-3	-1	-2	0
O=C(CCO)c1ccc(O)cc1	0	4.3*	3	-1	-1	1
O=C(NCCCN1CCOCC1)c1ccccc1N1C(=O)[C@@H]2Cc3c([nH]c4ccccc34)C(c3ccccc3)N2C1=O (stereo partly specified)	/	/	4	0	5.8*	0
Cc1ccc(S(=O)(=O)NCc2ccc(C(=O)NC3CCC(O)CC3)cc2)cc1C (stereo unspecified)	1	0	-1	-1	1	1
CCCN1Cc2cccc(C(=O)Nc3ccc4c(c3)OCCO4)c2C1=O	3	4.6*	2	-1	1	0
Clc1cc(Cl)c2nc(N3CCOCC3)sc2c1	33	4.8*	6	0	2	1
CC1=C(C(=O)O)CC(S(=O)(=O)O)C1(C)C (stereo unspecified)	/	2	1	0	0	3.7*
O=C(Nc1ccc(Nc2ccccc2)cc1)c1ccccc1F	-9	3	5	-1	0	0
O=C1NC(=O)N(Cc2ccccc2)CC1Br (stereo unspecified)	/	3	0	-1	3	1
CCOc1ccc(N=C2NC(=O)S/C2=C\c2ccc(N(C)C)cc2)cc1	62*	3	8	-1	4	4
Cc1cccc(C)c1NC(=O)C(c1cccc([N+](=O)[O-])c1)N(C)C(=O)c1ccccn1 (stereo unspecified)	-3	0	-2	1.0*	-1	-1
COc1ccc2nc(NC(=O)c3ccccc3[N+](=O)[O-])sc2c1	4	4.4*	1	-1	2	0
O=C(Nc1ccc2c(c1)OCO2)N1CCCC1	70*	1	9	-1	2	1
COc1ccc(NC(=O)CO/N=C/C(=O)Nc2ccccc2C)c([N+](=O)[O-])c1	13	0	1	0	1	-1
C/C(=N\Nc1nnc2c3ccccc3n(C)c2n1)c1ccc(C)o1	88*	-2	-1	-1	0	-1
N#CCC(=O)Nc1nc(-c2ccc3c(c2)OCCO3)cs1	14	2	7	0	2	1
O=C1NC[C@@H](CCCCN2C[C@H](Cc3ccccc3)N(CC3CCCCC3)C(=O)C2=O)N(Cc2ccccc2)C1=O	/	/	3	0	-1	-1
CCc1ccc2c(c1)/C(=N/N(C)C(=S)NC)C(=O)N2	43	0	4	-1	6.4*	2
O=C(Cc1cccs1)NCCc1ccc(F)cc1	11	3	-2	-1	2	0
CC(C)CC(N)c1csc(Nc2ccc(C(=O)NCCCO)cn2)n1 (stereo unspecified)	/	/	-2	-2	-1	-1
CNC(=O)CSc1nc2sccc2c(=O)n1-c1ccccc1	5	4.6*	-1	0	0	0
O=C(Nc1ccsc1C(=O)NC1CC1)c1ccccc1	59*	-1	0	-1	0	-2
CN1CCN(CC(O)COc2ccccc2)CC1 (stereo unspecified)	0	2	13*	0	5	1
SMILES	AHR activator	DAX1 inh-1	hgDAF-12 ag	ssDAF-12 act	hcDAF-12 act	DAX1 inh-2
O=S(=O)(N1CCCCC1)n1c(Cc2ccccc2)nc2ccccc21	-1	0	-1	1.9*	-1	0
Cc1cccc(CN2CCSCCS2(=O)=O)c1	/	/	0	-1	0	-1
COCCNC(=O)c1cccc(S(=O)(=O)N2CC3(C)CC2CC(C)(C)C3)c1 (stereo unspecified)	-2	0	0	-1	-1	1
O=C(COC(=O)Cn1cnc2ccccc2c1=O)Nc1cc(Cl)ccc1[N+](=O)[O-]	15	0	0	1	5.6*	0
O=C(NC1CCCCC1)C(c1ccccc1F)n1c(=O)c(-c2ccco2)nc2ccccc21 (stereo unspecified)	/	/	-2	-1	-1	0
NC(=O)c1nsc(C(=O)N(c2cccc(F)c2)C(C(=O)NCC2CCCO2)c2c[nH]c3ccccc23)c1N (stereo unspecified)	65*	0	2	0	3	0
COc1cccc(-c2nc(-c3ccccc3)[nH]c(=O)c2C#N)c1	79*	-1	1	0	-2	0
COc1ccccc1C(=O)NC(CCSC)C(=O)NNC(=O)C(C)Oc1ccccc1F (stereo unspecified)	1	0	-4	-1	0	-1
Cc1cc2nc(-c3ccccc3)c(Cc3ccsc3)n2c(C)c1Br	/	/	6	2.0*	2	0
Cc1ccc(S(=O)(=O)NCCC(=O)N2CCCCCCC2)cc1	1	-1	-1	0	1	3
C=CC(n1cncn1)C(O)(c1ccccc1)c1ccccc1 (stereo unspecified)	3	0	0	-1	1	0
Nc1cc(C(F)(F)F)ccc1Nc1ccccc1	7	0	1	0.9*	1	0
FC(F)(F)c1ccccc1Cc1c(C2CCCCC2)nc2ccc(Cl)cn12	/	/	-1	-1	0	-1
Cc1cnc(NC(=O)c2cccs2)s1	35	0	12*	0	6.2*	2
C/C(=N\NC(=O)COc1ccccc1-c1ccccc1)c1ccccn1	26	-2	-10	-2	0	4.0*
O=C(NNc1nc2c(F)cccc2s1)c1cc(=O)c2ccccc2o1	80*	-1	3	0	6.2*	1
CC(=O)c1c(C)[nH]c(C(=O)CN2C(=O)NC3(CCCCC3C)C2=O)c1C (stereo unspecified)	/	1	1	-1	0	2
Cc1ccsc1/C=N/N=C1\C(=O)Nc2ccccc21	70*	0	9	0	5	1
Cc1ccc([N+](=O)[O-])cc1-c1ccc(/C=N/NC(=O)CN2CCOCC2)o1	30	-1	2	0.9*	1	0
O=C(NC1CCc2ccccc21)c1cc(COc2cncc(Cl)c2)on1 (stereo unspecified)	55*	0	6	-1	2	0
CN(C)CCCNc1cc(C(C)(C)C)nc2c(-c3ccccc3)cnn12	2	4.7*	8	1.3*	2	1
CCCn1c(/N=C/c2ccccc2O)nc2ccccc21	11	1	0	-1	-2	-1
CCOC(=O)c1cc(-c2csc(Nc3ccccc3Cl)n2)on1	-1	4	0	1.5*	3	1
NC(=O)c1cc2ccc(O)cc2oc1=Nc1ccccc1	/	-1	12*	0	4	4
